PubChem BioAssay (NCI)
Compounds without any hit were thinned out: in the full panel of roughly 83,000, 20% have a hit.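 Testing used 96-well plates and a 48-hour single-concentration exposure. Example: -40 means 40% of the starting cells died.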 Activity calls are given as the source filed them. How the source made its calls: active means growth percent below 10; inactive means the rest.

Experiments:
Test in all cases: NCI-60 one-dose screen, 48 h (100 = growth as untreated, 0 = no growth, -100 = all killed)
Settings in all cases: 10 µM unless noted
[1] = tested on: T-47D breast
[2] = tested on: BT-549 breast
[3] = tested on: MDA-MB-435 melanoma
[4] = tested on: SW-620 colon
[5] = tested on: MCF7 breast
[6] = tested on: HCT-116 colon
[7] = tested on: HCC-2998 colon
[8] = tested on: KM12 colon

Measured: growth

OCCNc1ccccc1
inactive: [1] 98.7% | [2] 97.4% | [3] 107% | [4] 108% | [5] 97.1% | [6] 89.9% | [7] 105% | [8] 101%

CCN(CC)CCN1CNC(=S)NC1
inactive: [1] 94.5% | [2] 102% | [3] 109% | [4] 107% | [5] 98.4% | [6] 103% | [7] 109% | [8] 98.7%

C=CCOc1ccc(Cl)cc1Cl
inactive: [1] 103% | [2] 101% | [3] 102% | [4] 107% | [5] 105% | [6] 104% | [7] 114% | [8] 109%

C=CCc1cc(OC)c(OC)c(OC)c1
inactive: [1] 108% | [2] 96.1% | [3] 108% | [4] 91.8% | [5] 113% | [6] 99.1% | [7] 100% | [8] 88.7%

COc1ccc(C)cc1NC(=O)SC(C)C
inactive: [1] 89.7% [100 µM] | [2] 101% [100 µM] | [3] 101% [100 µM] | [4] 99.8% [100 µM] | [5] 87% [100 µM] | [6] 104% [100 µM] | [7] 98.5% [100 µM] | [8] 101% [100 µM]

CCOC(=O)c1c[nH][nH]c1=O
inactive: [1] 103% | [2] 106% | [3] 104% | [4] 104% | [5] 92.4% | [6] 102% | [7] 98.5% | [8] 111%

Cc1[nH]n(-c2ccccc2)c(=O)c1C=NC(=S)C(N)=S
inactive: [1] 102% | [2] 108% | [3] 109% | [4] 104% | [5] 100% | [6] 89.5% | [7] 102% | [8] 103%

O=[N+]([O-])c1ccc(-c2nc(N(CCO)CCO)c3ccccc3n2)o1
active: [1] 8.21% | [2] -88.5% | [3] -85.5% | [4] -8.14% | [5] 0.425% | [6] -7.95% | [7] -93.2% | [8] -29.1%

Oc1cccc(CNC2CCCCC2)c1
inactive: [1] 113% | [2] 112% | [3] 105% | [4] 116% | [5] 91.3% | [6] 103% | [7] 102% | [8] 107%

O=C(Nc1ccc([N+](=O)[O-])cc1)C(=O)Nc1ccc([N+](=O)[O-])cc1
inactive: [1] 88.7% | [2] 100% | [3] 106% | [4] 96.5% | [5] 90.6% | [6] 97.3% | [7] 103% | [8] 99%

O=C(c1cccc(C(=O)c2ccc3c4c(cccc24)C(=O)N(c2ccccc2)C3=O)c1)c1ccc2c3c(cccc13)C(=O)N(c1ccccc1)C2=O
inactive: [1] 76.3% | [2] 104% | [3] 107% | [4] 104% | [5] 86.8% | [6] 93.9% | [7] 114% | [8] 98.2%

C=CC1=NC(C)(C)CC(C)O1 (stereo unspecified)
inactive: [1] 92.2% | [2] 109% | [3] 94.7% | [4] 104% | [5] 93.4% | [6] 107% | [7] 110% | [8] 109%

CCOP(=O)(OCC)/C(=C\N1C(=O)CC(=O)NC1=S)C(=O)OC
inactive: [1] 95% | [2] 116% | [3] 102% | [4] 101% | [5] 94.7% | [6] 115% | [7] 85.7% | [8] 105%

CCOc1ccncc1[N+](=O)[O-]
inactive: [1] 104% | [2] 111% | [3] 107% | [4] 101% | [5] 100% | [6] 108% | [7] 106% | [8] 101%

CCCC1OC(c2ccco2)OCC1CC (stereo unspecified)
inactive: [1] 103% | [2] 98.3% | [3] 108% | [4] 99.1% | [5] 117% | [6] 99% | [7] 101% | [8] 103%

O=C(NCCc1ccccc1)/C(=C\c1ccc(Cl)cc1Cl)NC(=O)c1ccccc1
inactive: [1] 98.1% | [2] 104% | [3] 96.6% | [4] 95.7% | [5] 91.9% | [6] 99.7% | [7] 113% | [8] 93.4%

COc1ccc(Nc2cc(Cl)ccc2C(=O)O)cn1
inactive: [1] 110% | [2] 122% | [3] 122% | [4] 103% | [5] 98.4% | [6] 102% | [7] 110% | [8] 99.2%

Cc1ccc(S(N)(=O)=O)cc1Cl
inactive: [1] 102% | [2] 77.9% | [3] 114% | [4] 114% | [5] 96.3% | [6] 104% | [7] 116% | [8] 112%

C=CC(C)C(C)(C)O (stereo unspecified)
inactive: [1] 89.2% | [2] 97.3% | [3] 102% | [4] 101% | [5] 101% | [6] 93.9% | [7] 106% | [8] 101%

CC(=O)OC(C)c1cccc(C#N)c1 (stereo unspecified)
inactive: [1] 99.1% | [2] 109% | [3] 113% | [4] 98.2% | [5] 101% | [6] 100% | [7] 107% | [8] 104%

CCC(=O)Oc1c(C)cc(O)c2ccccc12
inactive: [1] 79.5% | [2] 82.1% | [3] 95.7% | [4] 103% | [5] 93.3% | [6] 70% | [7] 106% | [8] 88.6%

NCCCN1CCCC1=O
inactive: [1] 115% | [2] 110% | [3] 124% | [4] 108% | [5] 104% | [6] 107% | [7] 100% | [8] 104%

Cc1ccc(S(=O)(=O)Oc2ccc3sc4c(CO)ccc(NCCN(C)C)c4c(=O)c3c2)cc1
active: [1] -51.8% [100 µM] | [2] -91.2% [100 µM] | [3] -98% [100 µM] | [4] -88% [100 µM] | [5] -76.1% [100 µM] | [6] -75.9% [100 µM] | [7] -88.2% [100 µM] | [8] -68.6% [100 µM]

Oc1ccc(N=Cc2ccc(OCc3ccccc3)cc2)cc1
inactive: [1] 103% | [2] 84.6% | [3] 88.4% | [4] 96.1% | [5] 99.1% | [6] 106% | [7] 112% | [8] 92.8%

CCCCOC(=O)c1ccc(NC(=O)CCl)cc1
active: [6] 4.07%
inactive: [1] 47.2% | [2] 47.5% | [3] 75.9% | [4] 25.8% | [5] 22.8% | [7] 101% | [8] 84.7%

Cc1cccc2ccccc12
inactive: [1] 109% | [2] 99.6% | [3] 104% | [4] 102% | [5] 84.1% | [6] 95.8% | [7] 99.8% | [8] 106%

O=C(NCc1ccco1)Nc1cccc2c(NC(=O)NCc3ccco3)cccc12
inactive: [1] 69.2% [100 µM] | [2] 57.1% [100 µM] | [3] 40% [100 µM] | [4] 23.1% [100 µM] | [5] 60.1% [100 µM] | [6] 15% [100 µM] | [7] 74.5% [100 µM] | [8] 61.1% [100 µM]

O=C(O)Cc1ccc(Cl)cc1
inactive: [1] 117% | [2] 105% | [3] 97.3% | [4] 111% | [5] 99.2% | [6] 77.4% | [7] 108% | [8] 113%

CCN1CCCC(N2c3ccccc3Sc3ccccc32)C1 (stereo unspecified)
inactive: [1] 95.6% | [2] 116% | [3] 109% | [4] 105% | [5] 105% | [6] 90.3% | [7] 103% | [8] 102%

COC(CCCl)c1ccc(Cl)cc1 (stereo unspecified)
inactive: [1] 98.1% | [2] 102% | [3] 107% | [4] 100% | [5] 99% | [6] 103% | [7] 106% | [8] 102%

CC(=O)c1cc(O)ccc1O
inactive: [1] 108% | [2] 90.9% | [3] 108% | [4] 114% | [5] 101% | [6] 103% | [7] 98.9% | [8] 116%

COc1ccc(C2CC(c3ccccc3)=Nc3ccccc3S2)cc1 (stereo unspecified)
inactive: [1] 84.1% | [2] 91.6% | [3] 98.8% | [4] 98.4% | [5] 78.7% | [6] 88.7% | [7] 111% | [8] 87.4%
